Source: PubChem BioAssay AID588522 (NMMLSC, 2011)
The campaign covered roughly 1,700 compounds. About 20 (1%) were called active. The sample holds actives, similar compounds and a random draw of the others, so the mix is not that of the screen. A number with no mark means an inactive call.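 Rule for the calls: active = inhibition above the screen-wide mean plus twice its standard deviation (cut at about 32% in these data); inactive = the rest.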

Tested on: Candida albicans drug resistance protein 1 (Cdr1) expressed in S. cerevisiae
Assay: inhibitors of Candida albicans Cdr1 efflux pump, confirmation, S. cerevisiae AD/CaCDR1, flow cytometry, cherry pick 1, singleplex (AID 588522)
Conditions: S. cerevisiae AD/CaCDR1, Nile Red efflux, at 10 µM, stronger effect = higher value

Row | Compound | inhibition
1 | CC(C)C(=O)N1CCC2(CC1)Oc1ccc(F)cc1C(=O)C21CC(c2ccccc2)=NO1 (stereo unspecified) | 0.01%
2 | O=C1NC(=O)C2C1C(c1ccc([N+](=O)[O-])cc1)=NN2Cc1ccccc1 (stereo unspecified) | 0.24%
3 | Cc1c(CCOC(=O)CC23CC4CC(CC(C)(C4)C2)C3)sc[n+]1Cc1ccc([N+](=O)[O-])cc1 | 0.01%
4 | CCn1c(/C=C/c2ccc([N+](=O)[O-])o2)nc2ccccc2c1=O | 0.83%
5 | CCCCOc1ccc(C(=O)NCC(=O)OCC(=O)c2c(N)n(C)c(=O)n(C)c2=O)cc1 | 106% (active)
6 | COc1cccc(NC(=O)CN(C)C(=O)/C=C/c2cc(OC)ccc2OC)c1 | -0.15%
7 | Cc1ccc(Cn2c(C)nc3c(c2=O)c2nc4ccccc4nc2n3Cc2ccco2)cc1 | 0.09%
8 | COc1ccc(C(=O)NC(=S)Nc2ccc(N3CCCC3)cc2)cc1OC | -0.15%
9 | Cc1cccc(NC(=O)COc2ccccc2C)n1 | -0.06%
10 | O=C(CSc1nnc(-c2cccnc2)n1Cc1ccco1)c1ccc(Cl)c(Cl)c1 | -0.04%
11 | CN(C)S(=O)(=O)c1cc(C(=O)Nc2ccn(C)n2)c(Cl)cc1Cl | -0.51%
12 | Cc1ccc2[nH]c3c(=O)n(CC(=O)NCCc4ccc(Cl)cc4)ncc3c2c1 | 0.27%
13 | C=CCC[C@@H](Cc1ccc(F)cc1)C(=O)OC[C@H](Cc1c[nH]c2ccccc12)NC(=O)[C@@H](CC=C)CC(=O)N(CCO)Cc1ccccc1 | 0.17%
14 | CCOc1ccc(/C=C2\SC(=S)N(NC(=O)c3ccncc3)C2=O)cc1OC | -0.06%
15 | Cc1ccc(Cn2nnc3c(=O)[nH]c(C4CCN(S(=O)(=O)/C=C/c5ccccc5)CC4)nc32)cc1 | -0.06%
16 | Cc1oc2cc3oc(=O)ccc3cc2c1C | -0.1%
17 | C/C(N)=C(/C#N)C(=O)COC(=O)c1cc(-c2cccc(Br)c2)nc2ccccc12 | 0.12%
18 | Cc1ccc(OCc2cc(C(=O)N(C)CCc3ccccc3)no2)cc1C | -0.15%
19 | COc1ccc2sc(-c3ccccc3OC)c(-c3ccc(OCCN4CCCC4)cc3)c2c1 | 4.57%
20 | CCOC(=O)CNC(=O)CSc1nnnn1-c1cc(C)ccc1C | -0.03%
21 | O=C(NCc1ccccc1)C(=O)NCC1OCCN1S(=O)(=O)c1ccc(Br)cc1 (stereo unspecified) | -0.27%
22 | COc1ccc(C(=O)NC2CCCc3c2cnn3-c2cccc(C)c2C)c(OC)n1 (stereo unspecified) | -0.29%
23 | CCOc1ccc(C2/C(=C(/O)c3ccc4c(c3)CC(C)O4)C(=O)C(=O)N2CCCn2ccnc2)cc1 (stereo unspecified) | 0.05%
24 | CN=C(c1ccccc1)c1c(C)cccc1C | 0.01%
25 | CC1CCc2c(sc(NC(=O)c3ccc(Cn4cc(Br)cn4)o3)c2C(N)=O)C1 (stereo unspecified) | -0.03%
26 | CC(/C=N/NC(=O)c1cc(-c2ccc3ccccc3c2)n[nH]1)=C\c1ccco1 | -0.15%

Row | Compound | inhibition
27 | CCOc1ccc2nc(Cl)c(C3CC(c4ccccc4)=NN3C(=O)c3cccs3)cc2c1 (stereo unspecified) | 0.11%
28 | O=C(OCc1ccc(-c2ccccc2)cc1)c1cccc(O)c1 | 0.08%
29 | Cc1cc(C(=O)Nc2ccc(C)c(S(=O)(=O)N3CCOCC3)c2)c2ccccc2n1 | -0.08%
30 | CSCCC(NS(=O)(=O)c1ccc(C)cc1)C(=O)N1CCCC1 (stereo unspecified) | -0.1%
31 | CC12CCC(C(=O)N(c3cccc(Cl)c3)C1=O)C2(C)C (stereo unspecified) | 0.11%
32 | CCOc1ccccc1/C=c1\sc2nc(-c3ccco3)nn2c1=O | 0.21%
33 | O=C(Cn1c(COc2ccccc2)nc2ccccc21)Nc1cc(Cl)c(Cl)cc1Cl | 0.09%
34 | Cc1cc(/C=N/NC(=O)CC2(C)OCCO2)c(C)n1-c1ccc(Cl)c(Cl)c1 | 0.13%
35 | NNC(=O)COc1ccc(C2SCCS2)cc1 | -0.06%
36 | COc1ccc(C(=O)NC2CC(C)(C)Cc3c2cnn3-c2ccccc2)c(OC)c1 (stereo unspecified) | -0.08%
37 | CCNc1c(NS(=O)(=O)c2ccc(C3CCCCC3)cc2)c(=O)oc2ccccc12 | -0.2%
38 | COc1ccccc1NC(=O)C1CCCN1S(=O)(=O)c1ccc(Cl)cc1 (stereo unspecified) | -0.03%
39 | O=C(CN1C(=O)C2C3CCC(C3)C2C1=O)Oc1ccc2ccccc2c1 (stereo unspecified) | -0.01%
40 | COc1ccccc1CSc1ncc(-c2ccc([N+](=O)[O-])cc2)[nH]1 | -0.02%
41 | O=C(CNC(=O)c1ccc(-c2ccccc2)cc1)OCc1ccc(Cl)cc1 | 0.15%
42 | Cc1nn(C)cc1N1C(=O)c2cccc3c(N)ccc(c23)C1=O | -0.53%
43 | Cc1csc(NC(=O)c2ccc(-c3ccc(Cl)cc3Cl)o2)n1 | 0.16%
44 | COc1ccc(C(=O)C2CCCN(Cc3cccn3-c3ccccn3)C2)c(C)c1 (stereo unspecified) | 0.01%
45 | CCCCCCCCCCCCCCCC(=O)OC/C=C(C)/C=C/C=C(C)/C=C/C1=C(C)CCCC1(C)C | 0.11%
46 | O=C(/C=C/c1c(Cl)cccc1Cl)NCc1ccccc1 | -0.01%
47 | CSCCC(NC(=O)COc1ccccc1)C(=O)OCCOc1ccc(Br)cc1 (stereo unspecified) | -0.03%
48 | CCCCN1C(=O)/C(=C/C=C2/C=Cc3ccccc3N2CC)SC1=S | -0.08%
49 | O=C(CCCCCn1c(=O)[nH]c2ccccc2c1=O)NCCc1c[nH]c2ccccc12 | -0.02%
50 | CC[n+]1cc(C)ccc1/C=C/c1ccc(N(C)C)cc1 | 4.74%
51 | CCOC(=O)c1c(NC(=S)NC(=O)c2ccco2)sc2c1CCCC2 | -0.31%
52 | Cc1ccc2c(c1)NC(=O)[C@@]1(C)[C@@H](c3ccccc3)[C@H]3COc4ccc(Cl)cc4[C@@H]3N1C2=O | 0.07%

Row | Compound | inhibition
53 | COc1ccc(NC(=S)N2CCc3cc(OC)c(OC)cc3C2)cc1 | 0.16%
54 | O=C(Cc1ccccc1)NCC1OCCc2ccccc21 (stereo unspecified) | -0.03%
55 | CN1CCN(S(=O)(=O)c2ccc(NC(=S)NC(=O)C3CC3)cc2)CC1 | -0.08%
56 | Cc1nn(C)cc1C(=O)Nc1ccccc1Br | -0.09%
57 | CCCCCC(=O)Nc1ccc(C(=O)N/N=C/c2ccc([N+](=O)[O-])cc2)cc1 | 0.01%
58 | COc1ccc(/C=C(\C#N)c2c[nH]c3ccccc23)cc1 | -0.2%
59 | COc1ccccc1/C=C/C=N/n1c(-c2ccc(Cl)cc2Cl)n[nH]c1=S | 0.09%
60 | CCc1ccc(NC(=O)Cn2ncn3c(cc4ccccc43)c2=O)cc1 | -0.23%
61 | O=C(Nc1ccc(NC(=O)c2cccs2)cc1)c1ccc2ccccc2c1 | 0.04%
62 | COc1ccc(-c2sc3ccccc3c2-c2ccc(OCCN3CCOCC3)cc2)cc1 | -0.26%
63 | CCCc1nnc(SCC(=O)Nc2ccc(C(=O)OCC)cc2)o1 | 0.53%
64 | CCNC(=O)c1c(O)c2cccc3c2n(c1=O)CC3 | -0.08%
65 | CC(/C=C/c1ccccc1)=N\NC(=O)C1CC1(C)c1ccccc1 (stereo unspecified) | -0.03%
66 | COc1ccc(S(=O)(=O)N2CCOC2CNC(=O)C(=O)NCc2ccc(F)cc2)cc1 (stereo unspecified) | 0.04%
67 | Cc1nc2c(C(=O)NCc3ccc4c(c3)OCO4)c[nH]n2c(=O)c1Cc1ccccc1F | -0.08%
68 | C[n+]1ccc(/C=C/c2c[nH]c3ccccc23)cc1 | 3.85%
69 | O=C(Cc1ccc(Br)cc1)N1CCN(c2ccccn2)CC1 | -0.06%
70 | CCCc1nc(N2CCN(C)CC2)c2sc(=S)n(-c3ccccc3)c2n1 | 0.07%
71 | Cc1ccc(/C=C(\C#N)C(=O)Nc2cccc3ncccc23)o1 | -0.54%
72 | Cc1ccc(N=C2NC(=O)/C(=C/C=C/c3ccco3)S2)cc1C | 0.36%
73 | O=S(=O)(c1ccccc1)N1CCc2ccccc21 | 0.54%
74 | COc1cccc(-c2sc3ccc(OC)cc3c2-c2ccc(OCCN3CCCCC3)cc2)c1 | 45.4% (active)
75 | Cc1cc(C)cc(NC(=O)C(OC(=O)c2ccc(O)cc2)c2ccccc2)c1 (stereo unspecified) | -0.12%
76 | COc1ccc2[nH]c3c(C)c4cc[n+](C)cc4c(C)c3c2c1 | 0.08%
